Assay [1] can be described thus: NCI Yeast Anticancer Drug Screen. Data for the rad50 strain (AID 155).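 Note: 0% = growth of vehicle-only cultures of the same strain.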 Particulars: S. cerevisiae rad50 strain growth inhibition; at 50.0 µM; active compounds read high. In short, it runs like this: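 Compounds were tested on a yeast strain with an engineered DNA damage repair alteration; the reported value is growth inhibition normalised to vehicle treatment.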
Assay [2] in a line: NCI Yeast Anticancer Drug Screen. Data for the mec2-1 strain (AID 157). Particulars: S. cerevisiae mec2-1 strain, at 50.0 µM, active compounds read high. In short, it runs like this:
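Test agents were screened against the mec2-1 yeast strain, with defined DNA repair or cell cycle alteration. Growth was scored as inhibition against vehicle-only controls.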

Assay [3] is described as follows: NCI Yeast Anticancer Drug Screen. Data for the sgs1 mgt1 strain (AID 161).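 Note: 0% = growth of cultures given vehicle only.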 Particulars: S. cerevisiae sgs1 mgt1 strain, at 50.0 µM, active compounds read high. The procedure, abridged:
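Read-out: growth inhibition vs vehicle controls. Cells: mutant yeast strain deficient in DNA damage repair.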

Assay [4] is described as follows: NCI Yeast Anticancer Drug Screen. Data for the cln2 rad14 strain (AID 165).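 Note: 0% = growth equal to vehicle treated cultures.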 Particulars: S. cerevisiae cln2 rad14 strain, at 50.0 µM, active compounds read high. The procedure, abridged: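 Growth of compound-exposed yeast (cln2 rad14 genotype) measured and expressed as inhibition relative to vehicle.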
The nature of assay [5]: NCI Yeast Anticancer Drug Screen. Data for the bub3 strain (AID 167). The conditions noted are these: S. cerevisiae bub3 mutant strain, at 50.0 µM, active compounds read high. In short, it runs like this: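 Growth of a checkpoint-deficient yeast mutant is measured after compound exposure. Values represent inhibition relative to vehicle.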
Assay [6] is described as follows: NCI Yeast Anticancer Drug Screen. Data for the mlh1 rad18 strain (AID 175). Particulars: S. cerevisiae mlh1 rad18 strain growth inhibition; at 50.0 µM; active compounds read high. The procedure, abridged:
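In this whole-cell yeast screen, a strain with altered DNA damage repair is challenged with compound, and its growth is measured against matched vehicle-treated controls.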

The panel holds about 79,000 compounds, 15% with a hit somewhere; the sample as a whole holds those more often. Unmarked numbers belong to inactive results. Active and inactive are the calls of the source. Cut-off read from the data, not from the text of the source: active = growth inhibition above about 70%; inactive = the rest.

Regarding `O=S(=O)(c1ccccc1)N1CCN(S(=O)(=O)c2ccccc2)c2ccccc21`, the growth inhibition in assay [1] was 58.9%; in assay [2], 23.9%; in assay [3], -3.75%; in assay [4], 3.9%; in assay [5], 43.6%; in assay [6] it was 53.9%.

With `Cc1cc2cc3oc(C)cc3cc2o1`, the growth inhibition in assay [1] is 6.3%; in assay [2], -6.45%; in assay [3], -7.8%; in assay [4], -45.6%; in assay [5], -0.8%; in assay [6], 3.25%.

Regarding `CCN(CC)CC(=O)N1CCc2c([nH]c3ccccc23)C1c1cccnc1` (stereo not given), the growth inhibition was -40.1% in assay [1]; -21.4% in assay [2]; -11.6% in assay [3]; -5.95% in assay [4]; -35.5% in assay [5]; -34.5% in assay [6].

On to `COc1ccc(Br)c(CN2CCc3ccccc32)c1OS(=O)(=O)c1ccc(C)cc1`, for which the growth inhibition in assay [1] is 13.8%; in assay [2], -0.3%; in assay [3], 18.7%; in assay [4], 4.1%; in assay [5], 5.45%; in assay [6], 12.4%.

`Cc1ccc(C)c2c(Cl)c3c(C)ccc(C)c3nc12`: the growth inhibition was -8.45% in assay [1]; -4.65% in assay [2]; 0.3% in assay [3]; -29.4% in assay [4]; -9.8% in assay [5]; 7.25% in assay [6].

On to `CCCCCCCCS(=O)(=O)N(C)C`, for which the growth inhibition in assay [1] was -18.6%; in assay [2], -24.9%; in assay [3], 0.4%; in assay [4] it was -28.3%; in assay [5], -31.1%; in assay [6], -15.2%.

Take `CSc1nc(=O)[nH]c2c1[nH]c(=O)n2-c1ccccc1`: the growth inhibition in assay [1] is 1.2%; in assay [2], 5.85%; in assay [3] it was -6.35%; in assay [4], -15.7%; in assay [5], 8.3%; in assay [6], -9.05%.

For `CCCCCCc1cc2cc(C(=O)Nc3nc(C45CC6CC(CC(C6)C4)C5)cs3)c(=O)oc2cc1O`, the growth inhibition was -16.4% in assay [1]; -19.8% in assay [2]; -1.15% in assay [3]; 17.9% in assay [4]; -16.6% in assay [5]; -11.7% in assay [6].

Regarding `CCN(CC)CCNc1ccc2ncn3c4c(OC)ccc(OC)c4c(=O)c1c23`, the growth inhibition is -21.1% in assay [1]; -22.2% in assay [2]; 0.9% in assay [3]; 22.6% in assay [4]; -47% in assay [5]; 62.1% in assay [6].

`[N-]=[N+]=NC1CC(n2cc(Cc3ccccc3)c(N)nc2=O)OC1CO` (stereo not given): the growth inhibition in assay [1] was -0.1%; in assay [2] it was -10.6%; in assay [3], 11.4%; in assay [4], 2.95%; in assay [5], 2.9%; in assay [6], -7.05%.

As for `CCCO/N=[N+](\[O-])N(CC)CC`, the growth inhibition was -7.7% in assay [1]; -17.4% in assay [2]; 7.5% in assay [3]; 13.8% in assay [4]; -0.8% in assay [5]; -1.45% in assay [6].

Consider `OC1(c2ccccc2)CCN(C/C=C/c2ccccc2Cl)CC1`, for which the growth inhibition in assay [1] was 66.1%; in assay [2] it was 53.9%; in assay [3] it was 70.1% (active); in assay [4], 77.1% (active); in assay [5], 57.6%; in assay [6], 85.8% (active).

Consider `CC1C2=C(CCCC2=O)O/C1=N\O` (stereo not given), for which the growth inhibition in assay [1] was 11.4%; in assay [2] it was -6.85%; in assay [3], -0.85%; in assay [4] it was -24.9%; in assay [5], 6.7%; in assay [6] it was 12.2%.

On to `CC1(c2ccccc2)CC(c2cccc([N+](=O)[O-])c2)=NO1` (stereo not given), for which the growth inhibition in assay [1] was 27.4%; in assay [2], 15.9%; in assay [3], 36.9%; in assay [4] it was 34.9%; in assay [5] it was 28.6%; in assay [6], 23.4%.

Regarding `CC(C)(C)C(=O)CC(=O)C(C)(C)C.CC(C)(C)C(=O)CC(=O)C(C)(C)C.CC(C)(C)C(=O)CC(=O)C(C)(C)C.[Co]`, the growth inhibition in assay [1] is -10.1%; in assay [2], -8.95%; in assay [3], 21.4%; in assay [4], 16%; in assay [5], -0.6%; in assay [6] it was 0.15%.

For the compound `Nc1ccc2ccc(S(=O)(=O)O)cc2c1`, the growth inhibition is -17.7% in assay [1]; -19.9% in assay [2]; -31.4% in assay [3]; -23.3% in assay [4]; -8.8% in assay [5]; -17.9% in assay [6].

For `COC(=O)Nn1cc(C(C(C)=O)C(C)=O)c(C(C)=O)c1C`, the growth inhibition in assay [1] was -6.9%; in assay [2], -0.15%; in assay [3] it was 7.9%; in assay [4] it was -35.6%; in assay [5] it was -0.05%; in assay [6], 17.9%.

On to `CCOP(=O)(OCC)/C(C#N)=C/c1cccc([N+](=O)[O-])c1`, for which the growth inhibition in assay [1] was -14.2%; in assay [2], 2.5%; in assay [3], -4.85%; in assay [4], 3.85%; in assay [5], -6.55%; in assay [6], 9.25%.

For `O=C(Nc1ccccc1)C(c1ccccc1)N(Nc1ccccc1Cl)c1ccccc1Cl` (stereo not given), the growth inhibition was 28.8% in assay [1]; 10.8% in assay [2]; 17.1% in assay [3]; 7.05% in assay [4]; -5% in assay [5]; 25% in assay [6].

For the compound `CSC(SC)=C1Sc2cccc(Cl)c2S1`, the growth inhibition is 1.65% in assay [1]; 11.3% in assay [2]; 29.2% in assay [3]; -14.7% in assay [4]; -15.1% in assay [5]; -13.8% in assay [6].

These data come from PubChem BioAssay (NCI).
